Only some compounds are listed: those with a hit (about 3.7% of all), similar ones and a draw of the others.
CHT block = human CHT choline transport inhibition; Q9GZV3; CHT-expressing cells, membrane potential dye, choline response; active compounds read low; B-score at 10 µM; 310,000 tested, 0.86% active;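 active means B-score over 3 SD under the library average, and starting fluorescence ratio not unusually high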;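 further: choline stimulus applied at its EC90 after an EC20 pre-addition; B-score computed on integrated fluorescence ratio after choline addition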
ANO1 activ = activates or potentiates the mouse TMEM16A chloride channel; Q8BHY3; HEK293 TMEM16A/YFP-H148Q/I152L, iodide quench fluorescence; active compounds read low; B-score at 10 µM; 340,000 tested, 0.3% active; AID 623877;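 active means fluorescence-ratio B-score plate-corrected deviation score at least 3 library SD below zero, with starting fluorescence score within 5 deviations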;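 further: channel opened by trigger with iodide after compound preincubation; score built on the fluorescence ratio of max minus min over baseline; more negative score means more quench and so TMEM16A activation or potentiation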
Target sequence (Q8BHY3 whole entry, looked up): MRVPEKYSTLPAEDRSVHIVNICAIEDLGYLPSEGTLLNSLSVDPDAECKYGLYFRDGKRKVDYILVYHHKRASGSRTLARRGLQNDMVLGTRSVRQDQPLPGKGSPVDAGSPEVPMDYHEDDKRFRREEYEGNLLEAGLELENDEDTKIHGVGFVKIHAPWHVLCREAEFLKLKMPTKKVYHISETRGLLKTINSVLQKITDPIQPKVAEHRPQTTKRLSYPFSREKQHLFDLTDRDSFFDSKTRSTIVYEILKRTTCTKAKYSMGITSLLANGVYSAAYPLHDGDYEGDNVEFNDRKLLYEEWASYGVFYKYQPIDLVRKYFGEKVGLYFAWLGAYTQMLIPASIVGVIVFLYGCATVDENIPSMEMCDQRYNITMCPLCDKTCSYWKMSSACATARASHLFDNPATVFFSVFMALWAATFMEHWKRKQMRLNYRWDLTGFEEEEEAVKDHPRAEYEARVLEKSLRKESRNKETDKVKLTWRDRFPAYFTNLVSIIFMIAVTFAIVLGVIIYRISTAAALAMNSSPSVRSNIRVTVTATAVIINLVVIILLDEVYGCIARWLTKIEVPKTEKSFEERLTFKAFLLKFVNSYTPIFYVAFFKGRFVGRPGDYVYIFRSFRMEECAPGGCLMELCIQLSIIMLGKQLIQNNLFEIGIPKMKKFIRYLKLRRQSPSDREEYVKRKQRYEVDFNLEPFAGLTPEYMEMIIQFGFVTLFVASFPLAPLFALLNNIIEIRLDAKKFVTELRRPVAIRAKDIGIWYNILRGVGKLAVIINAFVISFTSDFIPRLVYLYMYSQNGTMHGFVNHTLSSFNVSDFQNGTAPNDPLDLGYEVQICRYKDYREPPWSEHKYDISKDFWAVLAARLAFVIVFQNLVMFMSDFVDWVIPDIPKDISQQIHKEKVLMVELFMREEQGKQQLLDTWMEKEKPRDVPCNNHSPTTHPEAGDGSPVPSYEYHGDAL
GPR7 antag = blocks human GPR7 receptor signaling | P48145 | GPR7-expressing cells, fluorescence antagonist assay | inhibition, % at 4.4 µM | 290,000 tested, 1.1% active; in the data active means inhibition above about 16%, passing the limit was not always enough;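 further: cells stimulated with the agonist NPW; 0% = agonist with vehicle and 100% = vehicle without agonist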
ANO1 block = inhibitors of mouse TMEM16A calcium-activated chloride channel. Q8BHY3. HEK293 TMEM16A/YFP iodide influx fluorescence, ionomycin. normalized B-score (activity score, 25-100; higher = stronger inhibition) at 10 µM. 310,000 tested, 1.2% active. AID 588511;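 active means ratio plate-corrected score three or more library SD toward inhibition, starting fluorescence score within five deviations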;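 further: score derived from kinetic fluorescence span divided by baseline fluorescence per well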
Kir21 inh = Kir2.1 (mouse) channel inhibition; P35561; HEK293-Kir2.1, FluxOR thallium flux fluorescence; active compounds read low; B-score at 10 µM; 310,000 tested, 0.85% active;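 active means fluorescence ratio B-score at or below minus 3 SD of library scores, with starting-brightness B-score within 2 SD, cut at about -4.2 in these data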;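 further: channel flux triggered by added potassium and thallium sulfate stimulus; B-score of peak minus minimum fluorescence over baseline after thallium stimulus; more negative B-score means stronger Kir2.1 block with less thallium influx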
CHT allo act = human CHT allosteric activation. CHT-expressing cells, membrane potential dye, choline EC20; active compounds read high; LV-AA mutant CHT in HEK293 cells. Q9GZV3. B-score at 10 µM. AID 488977. 310,000 tested, 0.49% active;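 active means initial fluorescence not abnormally high and integrated response B-score, plate-corrected, over 3 SD above library mean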
CHT block conf = confirmation of human choline transporter CHT inhibitors; shares compounds with CHT block; CHT-expressing cells, choline membrane potential dye; LV-to-AA substituted CHT, HEK293 cells; CHT activity remaining % of control (active compounds read low), % at 10 µM; 2,400 tested, 70% active; AID 493221;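 active means choline transporter activity left, mean of duplicates at 10 µM, below buffer-only control mean minus 3 SD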;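 further: depolarization triggered by choline at its EC90 following an EC20 pre-addition; 0% = hemicholinium-3 full block and 100% = buffer-only control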
HEK293 MPD ctr = CHT inhibitor counter-screen hit in parental HEK293 cells | shares compounds with CHT block | membrane potential dye, choline response; active = decrease or increase beyond buffer ±3SD | membrane potential ratio readout (active if shifted either direction beyond buffer ±3SD; no single direction) at 10 µM | 2,400 tested, 4% active | AID 493222;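 further: parental cells lack the transporter so any hit is non-specific; ratio is peak minus trough fluorescence over baseline after EC90 choline challenge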
TMEM16A reconf = re-confirmation of mouse TMEM16A chloride channel inhibitors | AID 652189 | inhibition, % at 10 µM | 2,300 tested, 39% active | shares compounds with ANO1 block | HEK293 TMEM16A/YFP-H148Q, iodide quench fluorescence; ionomycin added to raise cell calcium;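 active means mean duplicate percent inhibition, scaled so buffer wells are 0 and the reference blocker 100, over three buffer SD above buffer mean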
TMEM16A Ca cntr = alters calcium mobilization in TMEM16A HEK293 cells, counter-screen; calcium response (% of ionomycin), % at 10 µM; 2,300 tested, 2% active; TMEM16A/YFP HEK293, Fluo4 calcium mobilization; shares compounds with ANO1 block;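 active means duplicate-averaged calcium signal over 20% of the ionomycin maximum, relative to buffer baseline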;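 further: each well's signal is peak minus trough fluorescence divided by its pre-addition baseline; 0% = buffer wells and 100% = ionomycin wells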
Parental YFP cnt = parental YFP-HEK293 iodide quench counter-screen activity; YFP ratio F(max-min)/F0 at 10 µM; AID 652233; ionomycin; shares compounds with ANO1 block; 2,300 tested, under 10 active;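 active means yellow fluorescent protein signal ratio exceeding the buffer control mean by over 5 SD of those controls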;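 further: ratio is mean of duplicate wells from kinetic YFP trace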
ClC-1 rat inh = selectivity of TMEM16A inhibitors: inhibition of rat ClC-1 chloride channel; shares compounds with ANO1 block; CHO ClC-1-YFP, iodide influx fluorescence quench; iodide control reads 0, buffer control 100; ratio percent, % at 10 µM; 2,300 tested, under 10 active; AID 652236;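 active means duplicate-mean ratio percent above the mean of iodide-only control wells, which defines zero, plus 5 of their SD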;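 further: higher percent means stronger block of ClC-1 iodide influx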
Numbers without * were called inactive; i = inactive; . = not tested or not shown.

SMILES	CHT block	ANO1 activ	GPR7 antag	ANO1 block	Kir21 inh	CHT allo act	CHT block conf	HEK293 MPD ctr	TMEM16A reconf	TMEM16A Ca cntr	Parental YFP cnt	ClC-1 rat inh
Cc1ccc(NC(=S)NNC(=O)c2cccc([N+](=O)[O-])c2)cc1Cl	-5.68*	i	-9.6	25*	0.79	i	54.1%*	i	23.5%*	i	-1.11	-18.5
COC(=O)c1cccc(Nc2ncnc3ccc(C)cc23)c1	i	i	2.6	i	-0.01	i	.	.	.	.	.	.
CCN(c1ccccc1)c1nc(Cl)nc2c1cnn2C	.	i	.	.	.	.	.	.	.	.	.	.
COc1ccc(C)cc1NC(=O)c1ccccc1NS(=O)(=O)c1ccc(Cl)s1	-7.52*	i	-1.3	100*	-1.49	i	14.9%*	i	48.5%*	i	-0.997	-13.0
O=C(CCc1ccccc1)NNC(=S)NC(=O)c1ccc(Cl)cc1	-5.7*	.	-7.3	100*	2.17	i	70.4%*	i	25.0%*	65.0%*	-0.89	-19.0
CCCc1cc(-c2[nH]ncc2-c2ccc(C(=O)OCC)o2)c(O)cc1O	i	i	9.4	i	1.69	i	.	.	.	.	.	.
N#C/C(=N\Nc1ccc(F)cc1)C(=O)C1CC1	-6.22*	i	-11.0	25*	2.59	i	50.3%*	i	26.0%*	i	-0.821	-13.5
Oc1c(Br)cc(Br)cc1C=Nc1cccc2ncccc12	-8.23*	i	.	i	1.09	i	52.5%*	i	17.5%*	i	-1.01	-6.0
N#CC(c1ccccc1)c1ccc2c(C(F)(F)F)cc(C(F)(F)F)nc2n1 (stereo unspecified)	-5.53*	i	-2.9	100*	0.42	i	i	i	42.5%*	i	-0.845	15.5
CCN1C(=O)[C@@H]2Cc3c([nH]c4ccccc34)C(c3ccc(OC)cc3)N2C1=S (stereo partly specified)	i	i	-2.4	i	0.99	i	.	.	.	.	.	.
N#C/C(=N\Nc1cccc(Cl)c1)C(=O)c1ccccc1	-5.23*	i	-17.0	100*	-1.21	i	65.9%*	i	26.5%*	i	-1.03	-8.5
CN(Cc1ccccc1)C(=O)COC(=O)c1cc(NS(=O)(=O)c2cccs2)ccc1O	-5.83*	i	11.8	25*	-0.05	i	i	i	i	i	-1.06	-20.5
CC(Sc1nnc(Cc2cccs2)n1C)C(=O)Nc1ccc(C(N)=O)cc1 (stereo unspecified)	.	i	.	.	.	.	.	.	.	.	.	.
CC(C)Cc1csc(NC(=O)c2ccc(Br)cc2)c1C(=O)O	-10.2*	i	-14.8	100*	0.06	i	60.9%*	i	i	i	-1.15	-13.5
NC1=NS(=O)(=O)NC1c1ccc(F)cc1 (stereo unspecified)	i	i	3.5	i	0.48	i	.	.	.	.	.	.
O=C(Nc1c2c(nn1-c1ccc([N+](=O)[O-])cc1)CS(=O)(=O)C2)c1ccco1	i	i	1.2	i	-0.07	i	.	.	.	.	.	.
O=C(CSc1ccc2ccccc2c1)Nc1ccncc1	-6.05*	i	13.4	100*	-0.68	i	52.2%*	i	17.5%*	i	-0.842	-10.5
CC=Cc1cc(OC)c2c(c1)C(C)C(c1ccc(O)c(OC)c1)O2 (stereo unspecified)	.	i	.	.	.	.	.	.	.	.	.	.
Cc1cc(S(=O)(=O)NCCCN2CCOCC2)c(Cl)cc1Cl	i	i	1.1	i	0.37	i	.	.	.	.	.	.
O=C(CCc1ccccc1)c1c(O)cc(O)cc1O	-7.91*	i	.	100*	0.84	i	39.7%*	i	47.0%*	i	-0.966	-1.5
COc1ccc(OC)c(NC(=O)CSc2nc3nc(C)cc(C)n3n2)c1	.	i	.	.	.	.	.	.	.	.	.	.
CCNc1nc(SCC(N)=O)nc2sc3c(c12)CCN(C)C3	.	i	11.2	.	-0.79	.	.	.	.	.	.	.
OCC1=C[C@@H](O)[C@@H]2C=CO[C@@H](O[C@@H]3O[C@H](CO)[C@@H](O)[C@H](O)[C@H]3O)[C@H]12	.	i	.	.	.	.	.	.	.	.	.	.
Cn1c(=O)n(CC(=O)N2CCN(c3nnc(-c4ccccc4)c4ccccc34)CC2)c2ccccc21	-5.79*	i	-3.0	25*	-0.07	i	i	i	i	i	-1.05	-7.5
CCCN(CCC)S(=O)(=O)c1cc2c3c(c1)CCN3C(=O)CC2	i	i	1.3	i	-3.55	i	.	.	.	.	.	.
SMILES	CHT block	ANO1 activ	GPR7 antag	ANO1 block	Kir21 inh	CHT allo act	CHT block conf	HEK293 MPD ctr	TMEM16A reconf	TMEM16A Ca cntr	Parental YFP cnt	ClC-1 rat inh
COC(=O)CCCCCN1C(=O)NC(C2CC2)C(C(=O)OCc2ccccc2)=C1C (stereo unspecified)	-5.37*	i	.	25*	-1.54	i	65.2%*	i	i	i	-1.29	-15.0
CN1c2ccccc2C(O)=C(C(=S)Nc2ccc(F)c(Cl)c2)S1(=O)=O	-6.37*	i	-9.0	100*	0.28	i	48.2%*	i	61.5%*	i	-1.1	-29.5
CN(C)CCNC(=O)C(=O)Nc1cc2c3c(c1)CCN3C(=O)CC2	i	i	-16.4	i	-1.28	i	.	.	.	.	.	.
COc1ccc(C(=O)CSc2[nH]c(=O)cc(C(F)(F)F)c2C#N)cc1	-13.8*	i	-2.5	25*	1.36	i	44.5%*	i	21.5%*	i	-1.03	-13.5
CC(C)Oc1ccccc1/C=N/n1nnnc1N	i	i	.	i	-0.71	i	.	.	.	.	.	.
COc1ccccc1CNCc1cc(OC)c(OC)c(OC)c1	i	i	-16.8	i	-0.17	i	.	.	.	.	.	.

Screens from PubChem BioAssay.
